We go through one sequence from article PMC7862700, “An all-to-all approach to the identification of sequence-specific readers for epigenetic DNA modifications on cytosine”.

What all share (experiment): DAPPL (digital affinity profiling via proximity ligation, sequencing); 10 mM Tris-HCl pH 7.5, 50 mM NaCl, 1 mM DTT, 4% glycerol, room temperature, 30 min; GST-TFs on glutathione beads, 16-mer random dsDNA library, 0.1% formaldehyde crosslink after washing; high values mean tight binding
The target in one assay is T1, FEV (Homo sapiens, UniProt Q99581 1-238).
T1 sequence: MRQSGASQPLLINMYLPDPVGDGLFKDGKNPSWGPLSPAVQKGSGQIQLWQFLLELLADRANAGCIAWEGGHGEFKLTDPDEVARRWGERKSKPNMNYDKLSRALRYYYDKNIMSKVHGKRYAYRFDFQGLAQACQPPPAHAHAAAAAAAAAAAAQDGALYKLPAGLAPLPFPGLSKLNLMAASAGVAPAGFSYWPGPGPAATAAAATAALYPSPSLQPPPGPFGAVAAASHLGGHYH
The conditions noted are these: protein: recombinant; tags: N-terminal GST; dsDNA, one strand shown. The method in brief: (§1)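 After expression in yeast as GST fusions, human transcription factors were bound to glutathione beads, DNA-barcoded and mixed with a tag-only sample. The pools were incubated with 200 nmole of a 16-mer random double-stranded DNA library in Tris/NaCl/DTT/glycerol buffer (30 min, room temperature), washed and crosslinked with 0.1% formaldehyde. Proximity ligation with BsaI/T4 ligase ran for 1 h at 37 °C, before PCR amplification and sequencing on an Illumina NextSeq500. Binding signal is a hexamer's read frequency for a factor divided by its frequency for the tag-only sample.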

The target in the next assay is ETV5 (Homo sapiens, UniProt P41161 1-510). To be noted: protein: recombinant; tags: N-terminal GST; dsDNA, one strand shown. The method in brief:
as §1

For another assay, the target named is HSF1 (Homo sapiens, UniProt Q00613 1-529). To be noted: protein: recombinant; tags: N-terminal GST; chain copies: 3; dsDNA, one strand shown. The method in brief: as §1
Chain of HSF1 (Q00613 whole entry): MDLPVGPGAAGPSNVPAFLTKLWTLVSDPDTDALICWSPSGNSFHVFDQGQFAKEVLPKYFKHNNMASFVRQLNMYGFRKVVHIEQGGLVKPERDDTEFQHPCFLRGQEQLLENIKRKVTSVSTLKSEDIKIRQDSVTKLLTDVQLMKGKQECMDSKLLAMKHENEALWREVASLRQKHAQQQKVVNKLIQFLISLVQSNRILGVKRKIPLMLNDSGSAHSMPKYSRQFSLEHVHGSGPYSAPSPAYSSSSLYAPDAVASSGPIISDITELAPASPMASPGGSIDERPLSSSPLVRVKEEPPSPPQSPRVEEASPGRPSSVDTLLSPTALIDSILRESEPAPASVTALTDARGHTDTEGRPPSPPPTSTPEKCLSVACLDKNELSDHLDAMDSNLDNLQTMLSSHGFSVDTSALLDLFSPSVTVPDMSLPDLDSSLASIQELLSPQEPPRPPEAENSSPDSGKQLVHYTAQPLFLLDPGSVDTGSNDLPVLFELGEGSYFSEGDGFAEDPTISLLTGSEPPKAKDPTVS
Another assay concerns the target T2, SPIC (Homo sapiens, UniProt Q8N5J4 1-248).
T2 sequence: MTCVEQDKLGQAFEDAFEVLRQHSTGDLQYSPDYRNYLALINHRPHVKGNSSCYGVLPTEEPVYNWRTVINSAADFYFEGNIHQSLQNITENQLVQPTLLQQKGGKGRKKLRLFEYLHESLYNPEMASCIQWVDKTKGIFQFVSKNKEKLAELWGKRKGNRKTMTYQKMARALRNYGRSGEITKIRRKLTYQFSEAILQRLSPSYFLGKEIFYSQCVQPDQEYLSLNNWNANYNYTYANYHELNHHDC
To be noted: protein: recombinant; tags: N-terminal GST; dsDNA, one strand shown. Put shortly: as §1

A further assay deals with ELF4 (Homo sapiens, UniProt Q99607 1-663). The conditions noted are these: protein: recombinant; tags: N-terminal GST; dsDNA, one strand shown. Put shortly: as §1
Chain of ELF4 (Q99607 whole entry): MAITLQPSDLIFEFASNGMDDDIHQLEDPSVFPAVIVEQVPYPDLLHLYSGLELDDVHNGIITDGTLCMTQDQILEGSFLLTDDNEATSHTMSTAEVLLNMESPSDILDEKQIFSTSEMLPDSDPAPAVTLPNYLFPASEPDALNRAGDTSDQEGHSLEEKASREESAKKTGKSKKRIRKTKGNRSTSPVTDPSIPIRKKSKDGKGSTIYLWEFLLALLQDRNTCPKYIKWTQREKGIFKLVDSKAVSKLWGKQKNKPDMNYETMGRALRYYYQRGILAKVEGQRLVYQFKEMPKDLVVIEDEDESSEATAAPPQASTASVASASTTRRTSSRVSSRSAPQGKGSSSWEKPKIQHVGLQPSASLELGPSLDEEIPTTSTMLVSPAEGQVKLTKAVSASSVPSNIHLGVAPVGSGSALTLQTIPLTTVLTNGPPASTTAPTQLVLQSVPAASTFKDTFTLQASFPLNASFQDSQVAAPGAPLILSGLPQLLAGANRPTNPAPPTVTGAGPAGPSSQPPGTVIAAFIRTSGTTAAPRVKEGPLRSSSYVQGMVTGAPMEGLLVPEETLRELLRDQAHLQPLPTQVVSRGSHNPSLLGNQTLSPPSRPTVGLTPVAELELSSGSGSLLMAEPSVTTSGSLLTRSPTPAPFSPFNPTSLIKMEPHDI
The target of a further assay is T3, ELK4 (Homo sapiens, UniProt P28324-2 1-405).
T3 sequence: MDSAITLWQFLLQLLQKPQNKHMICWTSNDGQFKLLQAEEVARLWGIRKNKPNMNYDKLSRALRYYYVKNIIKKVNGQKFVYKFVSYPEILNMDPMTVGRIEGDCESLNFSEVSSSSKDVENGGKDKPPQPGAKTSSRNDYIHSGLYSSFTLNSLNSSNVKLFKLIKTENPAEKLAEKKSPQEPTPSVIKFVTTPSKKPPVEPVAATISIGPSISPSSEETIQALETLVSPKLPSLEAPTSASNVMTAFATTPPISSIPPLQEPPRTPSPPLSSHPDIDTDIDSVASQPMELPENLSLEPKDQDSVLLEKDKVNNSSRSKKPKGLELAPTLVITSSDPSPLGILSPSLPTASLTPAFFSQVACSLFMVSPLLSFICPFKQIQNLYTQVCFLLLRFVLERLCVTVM
To be noted: protein: recombinant; tags: N-terminal GST; dsDNA, one strand shown. Put shortly: as §1

Another assay has as its target T4, ETV2 (Homo sapiens, UniProt O00321 1-342).
T4 sequence: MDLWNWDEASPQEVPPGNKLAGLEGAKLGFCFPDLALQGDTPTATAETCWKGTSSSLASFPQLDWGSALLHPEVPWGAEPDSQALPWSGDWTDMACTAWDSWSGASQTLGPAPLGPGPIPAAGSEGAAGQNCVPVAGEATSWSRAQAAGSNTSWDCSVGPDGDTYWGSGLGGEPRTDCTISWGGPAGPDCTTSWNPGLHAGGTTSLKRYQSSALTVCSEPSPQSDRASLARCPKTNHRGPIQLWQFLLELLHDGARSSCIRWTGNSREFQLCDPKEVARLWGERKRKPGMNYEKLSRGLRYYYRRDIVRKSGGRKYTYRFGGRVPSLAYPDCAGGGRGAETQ
The conditions noted are these: protein: recombinant; tags: N-terminal GST; dsDNA, one strand shown. The method in brief:
as §1

The next assay concerns the target T5, ELF3 (Homo sapiens, UniProt P78545 1-371).
T5 sequence: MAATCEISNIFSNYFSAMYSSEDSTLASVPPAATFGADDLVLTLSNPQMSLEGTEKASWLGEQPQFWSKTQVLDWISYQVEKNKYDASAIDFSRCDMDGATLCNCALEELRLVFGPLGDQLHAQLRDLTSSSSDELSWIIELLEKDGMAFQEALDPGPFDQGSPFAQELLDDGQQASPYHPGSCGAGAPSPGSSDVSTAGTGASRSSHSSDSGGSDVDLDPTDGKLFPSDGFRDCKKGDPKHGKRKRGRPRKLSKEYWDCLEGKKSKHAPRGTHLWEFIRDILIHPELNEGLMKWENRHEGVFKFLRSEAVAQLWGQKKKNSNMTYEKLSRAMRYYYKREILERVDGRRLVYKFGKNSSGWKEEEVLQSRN
To be noted: protein: recombinant; tags: N-terminal GST; dsDNA, one strand shown. Put shortly: as §1

The target in a further assay is CRX (Homo sapiens, UniProt O43186 1-299). To be noted: protein: recombinant; tags: N-terminal GST; dsDNA, one strand shown. Put shortly:
as §1

Another assay deals with ETV1 (Homo sapiens, UniProt P50549 1-477). The conditions noted are these: protein: recombinant; tags: N-terminal GST; dsDNA, one strand shown. Put shortly: as §1
Chain of ETV1 (P50549 whole entry): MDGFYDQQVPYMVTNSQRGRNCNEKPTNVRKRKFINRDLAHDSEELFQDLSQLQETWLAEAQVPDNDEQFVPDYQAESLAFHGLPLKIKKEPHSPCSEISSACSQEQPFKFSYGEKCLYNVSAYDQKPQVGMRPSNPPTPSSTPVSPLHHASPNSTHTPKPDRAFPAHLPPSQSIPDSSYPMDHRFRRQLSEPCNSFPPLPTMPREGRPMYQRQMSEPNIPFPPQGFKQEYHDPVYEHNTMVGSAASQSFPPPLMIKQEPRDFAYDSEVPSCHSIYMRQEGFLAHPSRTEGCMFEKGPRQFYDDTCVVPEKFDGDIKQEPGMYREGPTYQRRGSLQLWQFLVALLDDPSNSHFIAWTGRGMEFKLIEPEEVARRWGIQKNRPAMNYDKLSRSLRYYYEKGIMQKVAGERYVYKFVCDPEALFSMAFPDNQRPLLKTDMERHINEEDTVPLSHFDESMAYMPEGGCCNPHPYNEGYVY
The target in the next assay is T6, ERF (Homo sapiens, UniProt P50548 1-548).
T6 sequence: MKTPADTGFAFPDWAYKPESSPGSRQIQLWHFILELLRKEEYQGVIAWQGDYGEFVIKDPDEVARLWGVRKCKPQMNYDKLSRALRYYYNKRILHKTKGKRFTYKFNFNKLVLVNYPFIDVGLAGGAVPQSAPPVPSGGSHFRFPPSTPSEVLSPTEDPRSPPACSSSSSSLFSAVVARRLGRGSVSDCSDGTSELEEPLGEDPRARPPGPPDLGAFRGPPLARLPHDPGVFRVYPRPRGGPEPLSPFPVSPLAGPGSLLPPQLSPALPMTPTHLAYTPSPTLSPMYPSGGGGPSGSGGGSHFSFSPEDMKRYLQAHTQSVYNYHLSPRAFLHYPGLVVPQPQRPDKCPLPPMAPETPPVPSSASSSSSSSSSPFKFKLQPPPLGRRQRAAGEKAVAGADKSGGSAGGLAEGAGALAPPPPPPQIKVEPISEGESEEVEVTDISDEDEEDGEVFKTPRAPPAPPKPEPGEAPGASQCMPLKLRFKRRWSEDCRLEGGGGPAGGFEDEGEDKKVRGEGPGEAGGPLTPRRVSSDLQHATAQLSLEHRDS
The conditions noted are these: protein: recombinant; tags: N-terminal GST; dsDNA, one strand shown. Put shortly:
as §1

The next assay deals with T7, ETV3L (Homo sapiens, UniProt Q6ZN32 1-361).
T7 sequence: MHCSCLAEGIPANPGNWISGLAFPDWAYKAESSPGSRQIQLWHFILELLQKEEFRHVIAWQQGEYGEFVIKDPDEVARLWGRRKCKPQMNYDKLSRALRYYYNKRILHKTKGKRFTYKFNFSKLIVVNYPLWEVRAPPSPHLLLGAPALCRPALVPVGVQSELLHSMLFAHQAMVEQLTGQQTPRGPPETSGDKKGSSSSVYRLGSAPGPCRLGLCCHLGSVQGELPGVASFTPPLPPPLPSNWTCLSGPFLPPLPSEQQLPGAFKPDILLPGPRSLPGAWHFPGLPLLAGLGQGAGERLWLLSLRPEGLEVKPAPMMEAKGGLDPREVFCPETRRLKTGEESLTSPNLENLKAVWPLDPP
The conditions noted are these: protein: recombinant; tags: N-terminal GST; dsDNA, one strand shown. Put shortly: as §1

The next assay concerns the target T8, ETS2 (Homo sapiens, UniProt P15036 1-469).
T8 sequence: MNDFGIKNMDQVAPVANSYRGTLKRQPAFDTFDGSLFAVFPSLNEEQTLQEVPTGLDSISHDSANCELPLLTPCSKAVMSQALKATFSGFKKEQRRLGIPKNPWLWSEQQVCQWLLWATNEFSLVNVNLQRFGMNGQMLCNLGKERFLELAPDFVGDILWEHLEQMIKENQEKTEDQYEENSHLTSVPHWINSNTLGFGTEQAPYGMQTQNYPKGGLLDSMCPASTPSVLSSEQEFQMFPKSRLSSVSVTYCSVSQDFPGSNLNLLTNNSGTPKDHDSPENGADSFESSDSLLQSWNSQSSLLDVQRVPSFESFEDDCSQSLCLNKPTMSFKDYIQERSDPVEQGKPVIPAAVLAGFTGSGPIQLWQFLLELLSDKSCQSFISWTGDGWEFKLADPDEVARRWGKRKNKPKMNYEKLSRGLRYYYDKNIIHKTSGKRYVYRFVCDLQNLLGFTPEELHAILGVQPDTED
The conditions noted are these: protein: recombinant; tags: N-terminal GST; dsDNA, one strand shown. The method in brief: as §1

In a further assay the target is T9, SPDEF (Homo sapiens, UniProt O95238 1-335).
T9 sequence: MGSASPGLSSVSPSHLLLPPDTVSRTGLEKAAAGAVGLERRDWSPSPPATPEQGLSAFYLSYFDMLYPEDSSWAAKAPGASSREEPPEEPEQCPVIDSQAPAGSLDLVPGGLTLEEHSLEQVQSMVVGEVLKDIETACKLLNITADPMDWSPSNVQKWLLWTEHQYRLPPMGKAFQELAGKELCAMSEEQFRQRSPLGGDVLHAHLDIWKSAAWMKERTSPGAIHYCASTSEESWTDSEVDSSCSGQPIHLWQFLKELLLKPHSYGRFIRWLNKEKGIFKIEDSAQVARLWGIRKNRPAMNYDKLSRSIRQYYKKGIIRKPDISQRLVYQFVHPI
The conditions noted are these: protein: recombinant; tags: N-terminal GST; dsDNA, one strand shown. The method in brief:
as §1

The next assay concerns the target T10, ETV7 (Homo sapiens, UniProt Q9Y603 1-341).
T10 sequence: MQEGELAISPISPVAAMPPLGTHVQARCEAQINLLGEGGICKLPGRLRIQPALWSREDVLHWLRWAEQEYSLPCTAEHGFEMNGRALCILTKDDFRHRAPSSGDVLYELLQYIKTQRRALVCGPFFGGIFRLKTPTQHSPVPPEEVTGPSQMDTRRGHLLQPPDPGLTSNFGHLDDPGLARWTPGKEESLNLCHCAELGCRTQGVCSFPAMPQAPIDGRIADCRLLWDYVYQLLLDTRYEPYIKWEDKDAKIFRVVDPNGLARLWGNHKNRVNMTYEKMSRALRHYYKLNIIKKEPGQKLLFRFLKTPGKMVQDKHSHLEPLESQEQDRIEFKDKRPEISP
The conditions noted are these: protein: recombinant; tags: N-terminal GST; dsDNA, one strand shown. Put shortly: as §1

Another assay deals with T11, ELF5 (Homo sapiens, UniProt Q9UKW6-2 1-255).
T11 sequence: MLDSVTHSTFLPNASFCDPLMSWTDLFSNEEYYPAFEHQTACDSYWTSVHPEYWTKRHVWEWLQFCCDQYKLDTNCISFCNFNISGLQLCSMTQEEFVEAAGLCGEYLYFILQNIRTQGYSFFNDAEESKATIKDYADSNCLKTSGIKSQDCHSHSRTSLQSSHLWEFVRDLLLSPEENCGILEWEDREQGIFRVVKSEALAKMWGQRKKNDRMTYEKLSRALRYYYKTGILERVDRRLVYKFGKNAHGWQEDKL
To be noted: protein: recombinant; tags: N-terminal GST; dsDNA, one strand shown. Put shortly: as §1

For the next assay, the target named is T12, ETV3 (Homo sapiens, UniProt P41162-2 1-143).
T12 sequence: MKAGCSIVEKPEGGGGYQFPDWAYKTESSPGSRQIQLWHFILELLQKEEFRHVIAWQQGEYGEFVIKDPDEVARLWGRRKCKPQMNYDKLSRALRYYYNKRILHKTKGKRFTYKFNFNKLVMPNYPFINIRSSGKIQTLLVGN
The conditions noted are these: protein: recombinant; tags: N-terminal GST; dsDNA, one strand shown. Put shortly: as §1

The next assay has as its target ETV6 (Homo sapiens, UniProt P41212 1-452). To be noted: protein: recombinant; tags: N-terminal GST; dsDNA, one strand shown. Put shortly: as §1

Chain of CRX (O43186 whole entry): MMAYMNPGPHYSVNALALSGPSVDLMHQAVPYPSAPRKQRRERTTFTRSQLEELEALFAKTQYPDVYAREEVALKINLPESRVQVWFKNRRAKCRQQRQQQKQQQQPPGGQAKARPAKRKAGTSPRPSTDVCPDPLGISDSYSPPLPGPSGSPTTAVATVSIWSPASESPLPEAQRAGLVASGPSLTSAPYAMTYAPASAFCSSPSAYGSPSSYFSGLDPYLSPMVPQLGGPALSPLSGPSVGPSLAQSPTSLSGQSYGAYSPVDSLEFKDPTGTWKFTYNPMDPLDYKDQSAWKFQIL
Chain of ETV6 (P41212 whole entry): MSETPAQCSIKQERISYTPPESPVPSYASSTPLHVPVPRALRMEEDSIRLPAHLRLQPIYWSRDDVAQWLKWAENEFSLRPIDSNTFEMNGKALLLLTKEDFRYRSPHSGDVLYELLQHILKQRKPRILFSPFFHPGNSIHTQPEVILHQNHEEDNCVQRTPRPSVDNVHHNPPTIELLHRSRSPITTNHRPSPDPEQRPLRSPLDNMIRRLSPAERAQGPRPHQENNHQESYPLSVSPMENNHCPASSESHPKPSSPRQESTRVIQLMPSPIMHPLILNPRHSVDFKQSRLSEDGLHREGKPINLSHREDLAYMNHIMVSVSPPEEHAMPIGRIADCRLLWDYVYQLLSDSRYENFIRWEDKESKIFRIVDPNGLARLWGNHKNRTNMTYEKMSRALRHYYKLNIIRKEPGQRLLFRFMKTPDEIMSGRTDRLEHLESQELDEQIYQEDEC
Chain of ETV5 (P41161 whole entry): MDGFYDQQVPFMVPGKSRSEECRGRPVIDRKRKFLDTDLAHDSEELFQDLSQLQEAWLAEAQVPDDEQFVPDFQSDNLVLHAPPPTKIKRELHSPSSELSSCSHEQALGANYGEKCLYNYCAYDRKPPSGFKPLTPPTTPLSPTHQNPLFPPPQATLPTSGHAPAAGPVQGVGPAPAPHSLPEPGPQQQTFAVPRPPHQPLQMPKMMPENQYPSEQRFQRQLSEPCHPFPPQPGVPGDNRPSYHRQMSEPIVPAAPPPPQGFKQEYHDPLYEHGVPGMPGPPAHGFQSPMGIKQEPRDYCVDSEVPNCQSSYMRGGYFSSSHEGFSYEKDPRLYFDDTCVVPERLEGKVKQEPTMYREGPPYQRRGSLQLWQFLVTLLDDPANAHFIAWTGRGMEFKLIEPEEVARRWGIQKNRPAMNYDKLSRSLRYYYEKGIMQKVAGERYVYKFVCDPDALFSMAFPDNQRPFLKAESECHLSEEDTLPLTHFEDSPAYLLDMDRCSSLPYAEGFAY

Take TCCTTG: the binding signal with FEV is 1.21 fold enrichment (6-mer frequency, TF over GST control); with ETV5, 1.22 fold enrichment (6-mer frequency, TF over GST control); with HSF1 it was 1.15 fold enrichment (6-mer frequency, TF over GST control); with SPIC, 1.23 fold enrichment (6-mer frequency, TF over GST control); with ELF4, 1.27 fold enrichment (6-mer frequency, TF over GST control); with ELK4, 1.41 fold enrichment (6-mer frequency, TF over GST control). Besides, the binding signal in the assay with ETV2 is 1 fold enrichment (6-mer frequency, TF over GST control); with ELF3, 1.31 fold enrichment (6-mer frequency, TF over GST control); with CRX, 1.11 fold enrichment (6-mer frequency, TF over GST control); with ETV1, 1.35 fold enrichment (6-mer frequency, TF over GST control); with ERF, 1.39 fold enrichment (6-mer frequency, TF over GST control); in the assay with ETV3L it was 1.29 fold enrichment (6-mer frequency, TF over GST control). Further, the binding signal is 1.28 fold enrichment (6-mer frequency, TF over GST control) with ETS2; 1.48 fold enrichment (6-mer frequency, TF over GST control) with SPDEF; 1.22 fold enrichment (6-mer frequency, TF over GST control) in the assay with ETV7; 1.95 fold enrichment (6-mer frequency, TF over GST control) in the assay with ELF5; 1.36 fold enrichment (6-mer frequency, TF over GST control) with ETV3; 1.19 fold enrichment (6-mer frequency, TF over GST control) with ETV6.
